The inhibition is the change of the read-out against control, counted positive when it falls.

Among all 220,000 compounds or so, about 300 (0.14%) were called active.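 The calls were made as follows: active = inhibition of at least 40%; inactive = inhibition below 40%.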 The sample as a whole holds a higher share of actives than the screen did.

Chain of Coagulation factor XI (Homo sapiens) (P03951 19-387 limits assumed): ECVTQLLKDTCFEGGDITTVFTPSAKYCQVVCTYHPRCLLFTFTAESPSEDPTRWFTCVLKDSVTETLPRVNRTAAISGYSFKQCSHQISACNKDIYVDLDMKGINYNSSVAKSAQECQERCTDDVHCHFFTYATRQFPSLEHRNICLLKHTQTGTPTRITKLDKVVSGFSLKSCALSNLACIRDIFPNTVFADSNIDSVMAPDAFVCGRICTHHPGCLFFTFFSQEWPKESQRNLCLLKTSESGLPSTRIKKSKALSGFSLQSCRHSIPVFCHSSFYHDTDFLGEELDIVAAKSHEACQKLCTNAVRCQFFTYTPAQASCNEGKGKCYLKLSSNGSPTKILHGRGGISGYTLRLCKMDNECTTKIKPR
Chain of Coagulation factor XI (Homo sapiens) (P03951 388-625 limits assumed): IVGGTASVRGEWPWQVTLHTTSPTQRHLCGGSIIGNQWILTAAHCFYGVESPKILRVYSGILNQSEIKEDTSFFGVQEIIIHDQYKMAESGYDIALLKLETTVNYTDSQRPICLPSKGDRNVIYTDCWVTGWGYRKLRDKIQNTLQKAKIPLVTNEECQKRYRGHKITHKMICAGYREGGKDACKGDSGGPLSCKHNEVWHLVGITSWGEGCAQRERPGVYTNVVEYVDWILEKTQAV

The assay has as its target Coagulation factor XI (Homo sapiens) (UniProt P03951). The experiment in a line: human FXIa protease inhibitors, primary screen, biochemical, 1536-well (AID 798).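 Also: fluorescence of freed AMC excited at 355 nm; 0% = enzyme without compound and 100% = no enzyme blank.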 The note with it: purified FXIa, Boc-Glu-Ala-Arg-AMC fluorogenic substrate; at 5 µM; hits give high values.
For the compound `NC(=O)C1CCN(C(=O)COc2cccc3cccnc23)CC1`, the inhibition is 0.03% (inactive).

Turning to `Cc1ccc(C(=O)Nc2ccc(C)c(S(=O)(=O)N(C)C)c2)s1`, the inhibition is 6.45% (inactive).

In the case of `COc1ccc(CCNC(=O)CSc2nc(-c3ccc(OC)c(OC)c3)ccc2C#N)cc1`, the inhibition is -0.12% (inactive).

In the case of `Cc1ccccc1Cn1c2ccccc2c2cnn(CC(=O)NCc3ccco3)c(=O)c21`, the inhibition was -0.28% (inactive).

Turning to `C/C(=N/O)c1ccc(N2C(=O)C3C4C=CC(C3C2=O)C2C3C(=O)N(c5ccc(/C(C)=N/O)cc5)C(=O)C3C42)cc1` (stereo unspecified), the inhibition was -1.59% (inactive).

As for `NC(=O)C1=C[C@@H](c2csc3ccccc23)C[C@@H](OCc2ccc(CO)cc2)O1`, the inhibition was -0.4% (inactive).

As to `Cc1cc(C)nc(-n2ncc3c2CC(c2ccc(C(C)C)cc2)CC3=O)n1` (stereo unspecified), the inhibition is 4.85% (inactive).

`COc1ccc(OCC(=O)N2CCN(C(=O)c3cccs3)CC2)cc1`: the inhibition is -3.87% (inactive).

Take `O=C(CSc1ncn[nH]1)Nc1nc(-c2cccc([N+](=O)[O-])c2)cs1`: the inhibition is -0.78% (inactive).

With `Cc1ccc(NC(=O)NC(=O)CSc2nnc(-c3ccc(OC(F)F)cc3)n2N)c(C)c1`, the inhibition is 3.67% (inactive).

With `CCOc1ccc(S(=O)(=O)Nc2nccs2)cc1`, the inhibition is 0.82% (inactive).

Turning to `CCOC(=O)c1nn(-c2ccccc2F)c2nc(Nc3ccccc3)cc(=O)n12`, the inhibition is -3.73% (inactive).

Take `Cc1ccc(OC(=O)CCC(=O)Nc2ccc(Br)cc2)cc1`: the inhibition was -1.21% (inactive).

Regarding `COc1ccc(CN(Cc2ccc(OC)cc2)C(=O)c2cccs2)cc1`, the inhibition is 54.2% (active).

For the compound `COC(=O)c1cc(C(=O)OCC(=O)Nc2cc(C)on2)cc([N+](=O)[O-])c1`, the inhibition is -14.4% (inactive).

As for `O=C(CCS(=O)(=O)Cc1ccccc1)Nc1ccc2c(c1)OCCO2`, the inhibition is -6.9% (inactive).

Consider `O=C(CSc1nnnn1-c1ccc(O)cc1)N1N=C(c2ccc3ccccc3c2)CC1c1ccccc1` (stereo unspecified), for which the inhibition was 8.65% (inactive).

On to `COCCNC(=O)C(c1ccc(O)cc1)N(C(=O)CCC(=O)Nc1nccs1)c1ccc(C)cc1` (stereo unspecified), for which the inhibition was 1.25% (inactive).

In the case of `Cn1c(SCC(=O)N2CCOCC2)nnc1-c1ccc2ncccc2c1`, the inhibition is 4.39% (inactive).

In the case of `CC(C)(C)NC(=O)CSC(=Nc1ccccc1F)NC#N`, the inhibition is 7.8% (inactive).

On to `Cc1ccc(C(=O)COC(=O)c2cccc(N3C(=O)c4c(C)nc5ccccc5c4C3=O)c2)cc1C`, for which the inhibition is 8.56% (inactive).

These data come from PubChem BioAssay AID798 (PCMD, 2007).
